Values joined by “and” are separate entries in the source; they are usually repeats but may differ in a detail not shown here. Identical values can stand only once. About 2,000 (36%) of roughly 5,500 compounds were called active. Another 18% or so got no clear call; they are omitted. Rule as the data show it: active = normalized growth mostly below about 0.91 (no sharp cut-off); inconclusive = no clear call, values can overlap the other calls; inactive = mostly above about 0.92. This is one part of the list.
Test: chemical genetic growth profiling, strain panel (AID 1159580);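 also: tested at 20 µM; growth read once vehicle control cultures reached saturation at 30 °C; 1 = growth at the plate median or of vehicle wells; lower values mean less growth of the strain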
Settings: S. cerevisiae deletion strains, growth OD

Measured: normalized growth

CNC[C@H](O)c1cccc(O)c1
inactive: locus YAL013W, strain DEP1, hits give low values 1.01 | locus YAL021C, strain ccr4, hits give low values 0.979 | locus YAL026C, strain drs2, hits give low values 0.997 | locus YAL030W, strain snc1, hits give low values 0.986 | locus YBL061C, strain skt5, hits give low values 0.988 | locus YBR009C, strain hhf1, hits give low values 0.995 | locus YBR021W, strain FUR4, hits give low values 1 | locus YBR023C, strain chs3, hits give low values 0.986 | locus YBR171W, strain sec66, hits give low values 0.98 | locus YBR229C, strain ROT2, hits give low values 1.01 | locus YBR231C, strain swc5, hits give low values 0.967 | locus YBR279W, strain paf1, hits give low values 0.991 | locus YCL011C, strain gbp2, hits give low values 1 | locus YCL016C, strain dcc1, hits give low values 0.983 | locus YCL029C, strain bik1, hits give low values 1.02 | locus YCL069W, strain vba3, hits give low values 0.991 | locus YCR088W, strain abp1, hits give low values 0.986 | locus YDL005C, strain med2, hits give low values 0.968 | locus YDL035C, strain GPR1, hits give low values 1.01 | locus YDL040C, strain nat1, hits give low values 0.984 | locus YDL074C, strain BRE1, hits give low values 1.01 | locus YDL101C, strain DUN1, hits give low values 1.01 | locus YDL134C, strain PPH21, hits give low values 1.01 | locus YDL185W, strain tfp1, hits give low values 1.02 | locus YDL192W, strain arf1, hits give low values 1.02 | locus YDR001C, strain nth1, hits give low values 0.991 | locus YDR069C, strain doa4, hits give low values 0.982 | locus YDR101C, strain arx1, hits give low values 1.02 | locus YDR137W, strain rgp1, hits give low values 0.966 | locus YDR150W, strain NUM1, hits give low values 1.01 | locus YDR159W, strain sac3, hits give low values 0.981 | locus YDR162C, strain NBP2, hits give low values 1.01 | locus YDR195W, strain ref2 0.91 | locus YDR297W, strain sur2, hits give low values 0.981 | locus YDR318W, strain mcm21, hits give low values 1.02 | locus YDR334W, strain swr1, hits give low values 0.982 | locus YDR335W, strain msn5, hits give low values 0.99 | locus YDR388W, hits give low values 1.01 | locus YDR392W, strain spt3, hits give low values 1 | locus YDR502C, strain sam2, hits give low values 1.01 | locus YEL003W, strain gim4, hits give low values 0.989 | locus YEL037C, strain rad23, hits give low values 0.984 | locus YEL061C, strain CIN8 (second series), hits give low values 0.99 | locus YEL061C, strain CIN8, hits give low values 1.01 | locus YER015W, strain faa2, hits give low values 0.969 | locus YER016W, strain bim1, hits give low values 0.981 | locus YER110C, hits give low values 1.02 | locus YER111C, strain swi4, hits give low values 0.988 | locus YER155C, strain BEM2 (second series), hits give low values 0.953 | locus YER155C, strain BEM2, hits give low values 1 | locus YER167W, strain BCK2, hits give low values 1.01 | locus YFR010W, strain ubp6, hits give low values 0.976 | locus YGL078C, strain dbp3, hits give low values 1.01 | locus YGL086W, strain mad1, hits give low values 1 | locus YGL167C, strain pmr1, hits give low values 0.983 | locus YGL173C, strain kem1, hits give low values 0.955 | locus YGL227W, strain vid30, hits give low values 0.971 | locus YGL240W, strain doc1, hits give low values 0.95 | locus YGL248W, strain PDE1, hits give low values 1 | locus YGL253W, strain hxk2, hits give low values 1.01 | locus YGR078C, strain PAC10, hits give low values 0.996 | locus YGR135W, strain pre9, hits give low values 1 | locus YGR229C, strain SMI1, hits give low values 0.992 | locus YGR252W, strain gcn5, hits give low values 0.989 | locus YHR013C, strain ard1, hits give low values 0.982 | locus YHR027C, strain rpn1, hits give low values 0.99 | locus YHR030C, strain SLT2, hits give low values 1 and 1.01 | locus YHR079C, strain IRE1 (second series), hits give low values 1.02 | locus YHR079C, strain IRE1, hits give low values 1.03 | locus YHR094C, strain hxt1, hits give low values 1.02 | locus YHR129C, strain ARP1, hits give low values 1.01 | locus YHR142W, strain chs7, hits give low values 1 | locus YHR200W, strain rpn10, hits give low values 1.02 | locus YIL066C, strain RNR3, hits give low values 1.01 | locus YIL073C, strain SPO22, hits give low values 1.04 | locus YIL125W, strain kgd1, hits give low values 1.01 | locus YIR030C, strain dcg1, hits give low values 1.01 | locus YJL092W, strain hpr5, hits give low values 0.977 | locus YJL095W, strain BCK1 (second series), hits give low values 0.98 | locus YJL095W, strain BCK1, hits give low values 1.01 and 1.02 | locus YJL115W, strain asf1, hits give low values 0.976 | locus YJL129C, strain trk1, hits give low values 0.977 | locus YJL134W, strain LCB3, hits give low values 1 | locus YJL154C, strain vps35, hits give low values 0.987 | locus YJL164C, strain tpk1, hits give low values 0.985 | locus YJL166W, strain qcr8, hits give low values 0.956 | locus YJL168C, strain set2, hits give low values 1.02 | locus YJL187C, strain SWE1 (second series), hits give low values 1.01 | locus YJR043C, strain POL32, hits give low values 0.996 | locus YJR066W, strain TOR1, hits give low values 0.969 | locus YJR075W, strain HOC1, hits give low values 1

Source: PubChem BioAssay AID1159580 (chemical genetic matrix, 2015)
